Counter-ions that a name gives are not always drawn. ± gives the standard deviation or the standard deviation of the averaged measurements.
What was measured:
Settings in all cases: 25 µM; exposure: 24-48 hpf
[1] = system: Danio rerio Tg(wt1b:EGFP) embryo, pronephros; assay: glomerular separation, fold change vs DMSO control; higher = glomeruli further apart (abnormal)
Outline: (§1)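 Features are reported as fold changes against the mean of same-day DMSO-treated embryos. Before that, values more than 2 SD away from the feature mean were excluded. The embryos, dechorionated Tg(wt1b:EGFP) zebrafish, had been exposed from 24 to 48 hpf at 28.5°C to 25 μM compound in 0.5% DMSO in HEPES-buffered E3 with 0.003% PTU, and distances and angles came from 16 manually set points on maximum projections of dorsal pronephros images in Fiji.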

[2] = system: Danio rerio Tg(wt1b:EGFP) embryo, pronephros; assay: glomerular width (mean of left and right), fold change vs DMSO control; higher = wider glomerulus
Outline: as §1

[3] = system: Danio rerio Tg(wt1b:EGFP) embryo, pronephros; assay: fraction of imaged embryos annotated as normal kidney; higher = less nephrotoxic; extreme values may be limits of the assay
Outline: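 Tricaine-anaesthetised Tg(wt1b:EGFP) zebrafish larvae were oriented dorsally in agarose-filled 96-well plates, and their pronephroi were recorded by widefield fluorescence at 470 nm in 10 z-slices. Before this, the dechorionated embryos had been exposed in 12-well plates to 25 μM compound in 0.5% DMSO and 5 mM HEPES-buffered E3 with 0.003% PTU, from 24 to 48 hpf at 28.5°C. Maximum projections were annotated manually for each embryo, and the read-out is the fraction per treatment classed as normal kidney.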

[4] = system: Danio rerio Tg(wt1b:EGFP) embryo, pronephros; assay: pronephric angle neck segment to proximal convoluted tubule (mean of left and right), fold change vs DMSO control; higher = larger pronephric angle
Outline: as §1

## Cc1cn[nH]c1 [Fomepizole]
[1]
  glomerular separation: 0.953 ± 0.37
[2]
  glomerular width: 1.0458 ± 0.00026
[3]
  fraction of imaged embryos annotated as normal kidney: 0.917
[4]
  pronephric angle neck segment: 1.01 ± 0.018

## CS(=O)(=O)c1ccc(C2=C(c3ccccc3)C(=O)OC2)cc1 [Rofecoxib]
[1]
  glomerular separation: 0.981 ± 0.22
[2]
  glomerular width: 0.974 ± 0.11
[3]
  fraction of imaged embryos annotated as normal kidney: 1
[4]
  pronephric angle neck segment: 0.969 ± 0.024

## CC(C)NNC(=O)c1ccncc1 [Iproniazide phosphate]
[1]
  glomerular separation: 0.735 ± 0.21
[2]
  glomerular width: 1.03 ± 0.024
[3]
  fraction of imaged embryos annotated as normal kidney: 1
[4]
  pronephric angle neck segment: 0.9788 ± 0.0054

## CC(C)Oc1ccc2c(=O)c(-c3ccccc3)coc2c1 [Ipriflavone]
[1]
  glomerular separation: 0.901 ± 0.33
[2]
  glomerular width: 0.918 ± 0.049
[3]
  fraction of imaged embryos annotated as normal kidney: 0.833
[4]
  pronephric angle neck segment: 1.06 ± 0.028

## OC(CCCN1CCCCC1)(c1ccccc1)c1ccccc1 [Diphenidol hydrochloride]
[1]
  glomerular separation: 0.854 ± 0.23
[2]
  glomerular width: 1.1 ± 0.11
[3]
  fraction of imaged embryos annotated as normal kidney: 0.833
[4]
  pronephric angle neck segment: 1.06 ± 0.02

## COc1ccc(CN2CCN(C(c3ccc(F)cc3)c3ccc(F)cc3)CC2)c(OC)c1OC [Lomerizine hydrochloride]
[1]
  glomerular separation: 0.888 ± 0.33
[2]
  glomerular width: 0.9746 ± 0.0083
[3]
  fraction of imaged embryos annotated as normal kidney: 0.583
[4]
  pronephric angle neck segment: 0.99 ± 0.019

## CCCc1cc(=O)[nH]c(=S)[nH]1 [Propylthiouracil]
[1]
  glomerular separation: 0.81 ± 0.17
[2]
  glomerular width: 1.058 ± 0.0069
[3]
  fraction of imaged embryos annotated as normal kidney: 1
[4]
  pronephric angle neck segment: 1.02 ± 0.044

## O=C1[C@H]2CCCC[C@H]2C(=O)N1CCCCN1CCN(c2nsc3ccccc23)CC1 [Perospirone]
[1]
  glomerular separation: 1.25 ± 0.36
[2]
  glomerular width: 0.9761 ± 0.0054
[3]
  fraction of imaged embryos annotated as normal kidney: 1
[4]
  pronephric angle neck segment: 1.05 ± 0.017

## CC(C)(Sc1cc(C(C)(C)C)c(O)c(C(C)(C)C)c1)Sc1cc(C(C)(C)C)c(O)c(C(C)(C)C)c1 [Probucol]
[1]
  glomerular separation: 0.815 ± 0.18
[2]
  glomerular width: 0.925 ± 0.06
[3]
  fraction of imaged embryos annotated as normal kidney: 1
[4]
  pronephric angle neck segment: 0.928 ± 0.023

## Nc1ccc(S(=O)(=O)Nc2ccnn2-c2ccccc2)cc1 [Sulfaphenazole]
[1]
  glomerular separation: 1.06 ± 0.3
[2]
  glomerular width: 1.022 ± 0.0084
[3]
  fraction of imaged embryos annotated as normal kidney: 0.917
[4]
  pronephric angle neck segment: 1.02 ± 0.024

## COc1cc(C)nc(-n2nc(C)cc2OC)n1 [Epirizole]
[1]
  glomerular separation: 1.39 ± 0.73
[2]
  glomerular width: 0.957 ± 0.021
[3]
  fraction of imaged embryos annotated as normal kidney: 0.75
[4]
  pronephric angle neck segment: 1.03 ± 0.027

## CCN1C(=O)NC(c2ccccc2)C1=O (configuration not stated) [Ethotoin]
[1]
  glomerular separation: 0.796 ± 0.17
[2]
  glomerular width: 0.998 ± 0.037
[3]
  fraction of imaged embryos annotated as normal kidney: 0.917
[4]
  pronephric angle neck segment: 0.942 ± 0.014

## Nc1ccn([C@@H]2O[C@H](CO)[C@@H](O)C2(F)F)c(=O)n1 [Gemcitabine]
[1]
  glomerular separation: 0.851 ± 0.34
[2]
  glomerular width: 0.99 ± 0.053
[3]
  fraction of imaged embryos annotated as normal kidney: 0.917
[4]
  pronephric angle neck segment: 1.03 ± 0.039

## C#C[C@]1(O)CC[C@H]2[C@@H]3CCC4=CCCC[C@@H]4[C@H]3CC[C@@]21C [Lynestrenol]
[1]
  glomerular separation: 0.801 ± 0.38
[2]
  glomerular width: 0.994 ± 0.054
[3]
  fraction of imaged embryos annotated as normal kidney: 0.917
[4]
  pronephric angle neck segment: 1.02 ± 0.051

## Cc1nnc(SCC2=C(C(=O)O)N3C(=O)[C@@H](NC(=O)Cn4cnnn4)[C@H]3SC2)s1 [Cefazolin sodium salt]
[1]
  glomerular separation: 0.771 ± 0.24
[2]
  glomerular width: 1.072 ± 0.008
[3]
  fraction of imaged embryos annotated as normal kidney: 0.75
[4]
  pronephric angle neck segment: 1.03 ± 0.027

## CN(C)CCC[C@@]1(c2ccc(F)cc2)OCc2cc(C#N)ccc21 [Escitalopram oxalate]
[1]
  glomerular separation: 1.13 ± 0.38
[2]
  glomerular width: 0.9778 ± 0.0032
[3]
  fraction of imaged embryos annotated as normal kidney: 0.833
[4]
  pronephric angle neck segment: 0.941 ± 0.024

## COc1ccc(/C=C/C(=O)Nc2ccccc2C(=O)O)cc1OC [Tranilast]
[1]
  glomerular separation: 2.14 ± 1.2
[2]
  glomerular width: 1.08 ± 0.049
[3]
  fraction of imaged embryos annotated as normal kidney: 0.583
[4]
  pronephric angle neck segment: 1.139 ± 0.0021

## CCCCNC(=O)NS(=O)(=O)c1ccc(C)cc1 [Tolbutamide]
[1]
  glomerular separation: 1.01 ± 0.53
[2]
  glomerular width: 1.01 ± 0.014
[3]
  fraction of imaged embryos annotated as normal kidney: 0.833
[4]
  pronephric angle neck segment: 1.04 ± 0.023

## CC(C)(C)C(=O)OCOC(=O)[C@@H]1N2C(=O)[C@@H](/N=C/N3CCCCCC3)[C@H]2SC1(C)C [Pivmecillinam hydrochloride]
[1]
  glomerular separation: 0.772 ± 0.17
[2]
  glomerular width: 1.101 ± 0.0091
[3]
  fraction of imaged embryos annotated as normal kidney: 0.75
[4]
  pronephric angle neck segment: 1.04 ± 0.012

## Nc1c2ccccc2nc2ccccc12 [Aminacrine]
[1]
  glomerular separation: 0.947 ± 0.57
[2]
  glomerular width: 1.01 ± 0.055
[3]
  fraction of imaged embryos annotated as normal kidney: 1
[4]
  pronephric angle neck segment: 0.996 ± 0.028

## Clc1ccc(C(c2ccccc2Cl)C(Cl)Cl)cc1 (configuration not stated) [Mitotane]
[1]
  glomerular separation: 0.566 ± 0.18
[2]
  glomerular width: 0.969 ± 0.038
[3]
  fraction of imaged embryos annotated as normal kidney: 0.909
[4]
  pronephric angle neck segment: 1.05 ± 0.049

## COc1ccccc1N1CCN(CCCNc2cc(=O)n(C)c(=O)n2C)CC1 [Urapidil hydrochloride]
[1]
  glomerular separation: 1.09 ± 0.36
[2]
  glomerular width: 0.969 ± 0.025
[3]
  fraction of imaged embryos annotated as normal kidney: 0.917
[4]
  pronephric angle neck segment: 1.02 ± 0.025

## Cc1cnc(NC(=O)C2=C(O)c3ccccc3S(=O)(=O)N2C)s1 [Meloxicam]
[1]
  glomerular separation: 6.33 ± 2.2
[2]
  glomerular width: 0.678 ± 0.021
[3]
  fraction of imaged embryos annotated as normal kidney: 0
[4]
  pronephric angle neck segment: 1.76 ± 0.0091

## C[C@]12CC[C@@H]3c4ccc(OS(=O)(=O)O)cc4CC[C@H]3[C@@H]1CCC2=O [Estropipate]
[1]
  glomerular separation: 1.27 ± 0.59
[2]
  glomerular width: 0.95203 ± 0.00068
[3]
  fraction of imaged embryos annotated as normal kidney: 0.75
[4]
  pronephric angle neck segment: 1.02 ± 0.012

## CC(C(O)c1ccc(O)cc1)N1CCC(Cc2ccccc2)CC1 (configuration not stated) [Ifenprodil tartrate]
[1]
  glomerular separation: 0.712 ± 0.33
[2]
  glomerular width: 1.04 ± 0.024
[3]
  fraction of imaged embryos annotated as normal kidney: 1
[4]
  pronephric angle neck segment: 0.942 ± 0.089

## CC(NCCc1ccc(O)cc1)C(O)c1ccc(O)cc1 (configuration not stated) [Ritodrine hydrochloride]
[1]
  glomerular separation: 1.03 ± 0.28
[2]
  glomerular width: 0.952 ± 0.012
[3]
  fraction of imaged embryos annotated as normal kidney: 0.833
[4]
  pronephric angle neck segment: 1.038 ± 0.0019

## CCc1c(C)[nH]c2c1C(=O)C(CN1CCOCC1)CC2 (configuration not stated) [Molindone hydrochloride]
[1]
  glomerular separation: 0.897 ± 0.23
[2]
  glomerular width: 1 ± 0.018
[3]
  fraction of imaged embryos annotated as normal kidney: 0.833
[4]
  pronephric angle neck segment: 0.956 ± 0.0018

## O=c1[nH]c(=O)n(C2CCCO2)cc1F (configuration not stated) [Tegafur]
[1]
  glomerular separation: 1.02 ± 0.41
[2]
  glomerular width: 1.05 ± 0.057
[3]
  fraction of imaged embryos annotated as normal kidney: 0.917
[4]
  pronephric angle neck segment: 0.991 ± 0.041

— the supplement of paper PMC7366291
